Read-out in assay [1]: Interleukin-8 (IL8), CXCL8 (gene 3576)
Put plainly: BSK_CASM3C_IL8: BioMAP Diversity Plus: CASM3C Assay for Interleukin-8 (IL8) Biomarker Activity (AID 2283042).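 Note: IL-8 protein level quantified by ELISA.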 To be noted: primary human coronary artery smooth muscle cells; actives raise or lower the signal.

Read-out in assay [2]: Human Leukocyte Antigen - DR isotype (HLADR), HLA-DRA (gene 3122)
The assay can be described thus: BSK_CASM3C_HLADR: BioMAP Diversity Plus: CASM3C Assay for Human Leukocyte Antigen - DR isotype (HLADR) Biomarker Activity (AID 2283043).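 Note: cell-surface HLA-DR protein level quantified by ELISA.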 Particulars: primary human coronary artery smooth muscle cells; actives raise or lower the signal.

Read-out in assay [3]: Macrophage colony-stimulating factor (MCSF), CSF1 (gene 1435)
The assay can be described thus: BSK_CASM3C_MCSF: BioMAP Diversity Plus: CASM3C Assay for Macrophage colony-stimulating factor (MCSF) Biomarker Activity (AID 2283044).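 Note: M-CSF protein amount quantified by ELISA after 24 h exposure.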 Particulars: primary human coronary artery smooth muscle cells; actives raise or lower the signal.

Read-out in assay [4]: Low-density lipoprotein receptor (LDLR), LDLR (gene 3949)
Put plainly: BSK_CASM3C_LDLR: BioMAP Diversity Plus: CASM3C Assay for Low-density lipoprotein receptor (LDLR) Biomarker Activity (AID 2283045).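 Note: LDLR protein level on the cell surface quantified by ELISA.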 Particulars: primary human coronary artery smooth muscle cells; actives raise or lower the signal.

Read-out in assay [5]: Monocyte Chemoattractant Protein-1 (MCP1), CCL2 (gene 6347)
The assay can be described thus: BSK_CASM3C_MCP1: BioMAP Diversity Plus: CASM3C Assay for Monocyte Chemoattractant Protein-1 (MCP1) Biomarker Activity (AID 2283046).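 Note: MCP-1 level quantified by ELISA 24 h after dosing.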 Particulars: primary human coronary artery smooth muscle cells; actives raise or lower the signal.

A short description of assay [6]: BSK_CASM3C_Proliferation: Cell Proliferation Assessment in the BioMAP Diversity Plus: CASM3C Assay (AID 2283047).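 Note: sulforhodamine B total protein stain as relative cell number at 560 nm; sub-confluent cells exposed 48 h before staining; fitted both ways against DMSO so gain or loss of cell number.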 Particulars: primary human coronary artery smooth muscle cells.
Read-out in assay [7]: Monokine induced gamma interferon (MIG), CXCL9 (gene 4283)
The assay can be described thus: BSK_CASM3C_MIG: BioMAP Diversity Plus: CASM3C Assay for Monokine induced gamma interferon (MIG) Biomarker Activity (AID 2283048).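 Note: MIG protein level measured by ELISA.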 Particulars: primary human coronary artery smooth muscle cells; actives raise or lower the signal.

Read-out in assay [8]: serum amyloid A (SAA), SAA1 (gene 6288)
Put plainly: BSK_CASM3C_SAA: BioMAP Diversity Plus: CASM3C Assay for serum amyloid A (SAA) Biomarker Activity (AID 2283049).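 Note: SAA protein level quantified by ELISA.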 Particulars: primary human coronary artery smooth muscle cells; actives raise or lower the signal.

Assay [9] is described as follows: BSK_CASM3C_SRB: Viability Assessment in the BioMAP Diversity Plus: CASM3C Assay (AID 2283050).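 Note: total protein by SRB staining as cytotoxicity measure in parallel cultures; cells exposed to compound for 24 h.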 Particulars: primary human coronary artery smooth muscle cells.
Read-out in assay [10]: Thrombomodulin, THBD (gene 7056)
Put plainly: BSK_CASM3C_Thrombomodulin: BioMAP Diversity Plus: CASM3C Assay for Thrombomodulin Biomarker Activity (AID 2283051).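 Note: thrombomodulin protein level measured by ELISA 24 h after dosing.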 Particulars: primary human coronary artery smooth muscle cells; actives raise or lower the signal.

Read-out in assay [11]: Tissue Factor, F3 (gene 2152)
The assay can be described thus: BSK_CASM3C_TissueFactor: BioMAP Diversity Plus: CASM3C Assay for Tissue Factor Biomarker Activity (AID 2283052).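 Note: cell surface tissue factor protein level read by ELISA.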 Particulars: primary human coronary artery smooth muscle cells; actives raise or lower the signal.

Read-out in assay [12]: Interferon-gamma inducible Protein 10 (IP10), CXCL10 (gene 3627)
Put plainly: BSK_hDFCGF_IP10: BioMAP Diversity Plus: hDFCGF Assay for Interferon-gamma inducible Protein 10 (IP10) Biomarker Activity (AID 2283053). Particulars: primary human foreskin fibroblasts; actives raise or lower the signal. Put shortly:
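ELISA read-out of IP-10 (CXCL10) from primary human skin fibroblasts, 24 h after compound addition. Gain or loss of signal versus DMSO baseline, bidirectional curve fitting.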

Read-out in assay [13]: Urokinase-type plasminogen activator receptor (uPAR), PLAUR (gene 5329)
Put plainly: BSK_CASM3C_uPAR: BioMAP Diversity Plus: CASM3C Assay for Urokinase-type plasminogen activator receptor (uPAR) Biomarker Activity (AID 2283054).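 Note: cell-surface uPAR protein level quantified by ELISA.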 To be noted: primary human coronary artery smooth muscle cells; actives raise or lower the signal.

Read-out in assay [14]: Vascular cell adhesion molecule 1 (VCAM1), VCAM1 (gene 7412)
Put plainly: BSK_CASM3C_VCAM1: BioMAP Diversity Plus: CASM3C Assay for Vascular cell adhesion molecule 1 (VCAM1) Biomarker Activity (AID 2283055).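 Note: VCAM-1 protein level quantified by ELISA on the cells.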 Particulars: primary human coronary artery smooth muscle cells; actives raise or lower the signal.

Read-out in assay [15]: Collagen III, COL3A1 (gene 1281)
The assay can be described thus: BSK_hDFCGF_CollagenIII: BioMAP Diversity Plus: hDFCGF Assay for Collagen III Biomarker Activity (AID 2283056). Particulars: primary human foreskin fibroblasts; actives raise or lower the signal. Put shortly: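 ELISA read-out of collagen III from human skin fibroblast cultures sampled 24 h post-dosing. Values were derived by bidirectional fitting relative to the DMSO vehicle control.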

Read-out in assay [16]: Epidermal growth factor receptor (EGFR), EGFR (gene 1956)
The assay can be described thus: BSK_hDFCGF_EGFR: BioMAP Diversity Plus: hDFCGF Assay for Epidermal growth factor receptor (EGFR) Biomarker Activity (AID 2283057). To be noted: primary human foreskin fibroblasts; actives raise or lower the signal. A digest of the protocol: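 ELISA readout of EGFR on human dermal fibroblasts (primary foreskin cells), 24 h post-dosing; bidirectional curve fit vs DMSO baseline, gain or loss of signal scored.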

A short description of assay [17]: BSK_hDFCGF_SRB: Viability Assessment in the BioMAP Diversity Plus: hDFCGF Assay (AID 2283061).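 Note: cells exposed to compound for 24 h before the read.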 Particulars: primary human foreskin fibroblasts. Put shortly:
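Readout is SRB absorbance at 560 nm, reflecting total protein in parallel cultures of human foreskin fibroblasts harvested 24 h after chemical dosing. Activity was fitted bidirectionally relative to DMSO.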

Read-out in assay [18]: Interleukin-8 (IL8), CXCL8 (gene 3576)
The assay can be described thus: BSK_hDFCGF_IL8: BioMAP Diversity Plus: hDFCGF Assay for Interleukin-8 (IL8) Biomarker Activity (AID 2283058). Particulars: primary human foreskin fibroblasts; actives raise or lower the signal. Put shortly:
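Cells used are human skin primary fibroblasts. Chemical is added, cultures run 24 h, then IL-8 is quantified by ELISA, and gain or loss versus DMSO control is fitted in both directions.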

Assay [19] is described as follows: BSK_hDFCGF_Proliferation: Cell Proliferation Assessment in the BioMAP Diversity Plus: hDFCGF Assay (AID 2283059).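 Note: curves fitted for both rise and fall of signal versus DMSO baseline.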 To be noted: primary human foreskin fibroblasts. A digest of the protocol:
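Primary human foreskin fibroblasts, sub-confluent; […]; 10% TCA fix, 0.1% SRB stain, A560 total protein. Gain/loss fitted bidirectionally vs DMSO control.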

Read-out in assay [20]: Macrophage colony-stimulating factor (MCSF), CSF1 (gene 1435)
Put plainly: BSK_hDFCGF_MCSF: BioMAP Diversity Plus: hDFCGF Assay for Macrophage colony-stimulating factor (MCSF) Biomarker Activity (AID 2283060). To be noted: primary human foreskin fibroblasts; actives raise or lower the signal. A digest of the protocol: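 Primary human foreskin fibroblasts dosed with chemical; 24 h later, M-CSF quantified by ELISA; curves fitted in both directions vs DMSO negative control.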

Structures are written as SMILES. Active and inactive are the calls of the source. Rule for the calls: active = hit-call score of the fitted dose curve at least 0.9, where 1 is the maximum; inactive = score below 0.9.

As for `Cc1cccc2ccccc12`, the outcome in assay [1], in [2], in assay [3], in assay [4], in [5] and in assay [6] was inactive. Moreover, the result in assay [7], in assay [8], in assay [9], in [10], in [11] and in assay [12] was inactive. The outcome in assay [13], in [14], in assay [15], in assay [16] and in assay [17] was inactive.

For `CC/C(=C(/CC)c1ccc(O)cc1)c1ccc(O)cc1`, the AC50 in assay [1] was 1.17 µM (active); in assay [4], 8.57 µM (active); in assay [5], 0.345 µM (active); in [6], 20 µM (active); in assay [8], 33.7 µM (active); in assay [9], 29.9 µM (active). In addition, the AC50 was 11 µM (active) in [11]; 20 µM (active) in assay [12]; 20 µM (active) in assay [14]; 11.4 µM (active) in assay [15]; 25.7 µM (active) in assay [17]. Further, the outcome in assay [2], in assay [3], in [7], in assay [10], in assay [13] and in assay [16] was inactive. The result in [18] was inactive.

`CCCCCCCCN(C)CCCCCCCC`: the outcome in [1], in assay [2], in assay [3], in [4], in assay [5] and in assay [6] was inactive. In addition, the outcome in assay [7], in assay [8], in assay [9], in [10], in assay [11] and in assay [12] was inactive. The result in [13], in assay [14], in assay [15], in assay [16], in [18] and in assay [19] was inactive. Also, in [17], the outcome was inactive.

As for `Cc1cn([C@H]2C[C@H](N=[N+]=[N-])[C@@H](CO)O2)c(=O)[nH]c1=O`, the result in assay [1], in [2], in assay [3], in assay [4], in [5] and in assay [6] was inactive. In addition, the outcome in assay [7], in assay [8], in assay [9], in assay [10], in assay [11] and in assay [12] was inactive. The outcome in assay [13], in assay [14], in assay [15], in assay [20] and in assay [17] was inactive.

In the case of `C[C@]12CC[C@@H]3c4ccc(O)cc4CC[C@H]3[C@@H]1CCC2=O`, the result in assay [1], in assay [2], in assay [3], in [4], in [5] and in assay [6] was inactive. In addition, the result in [7], in [8], in [9], in [10], in assay [11] and in assay [13] was inactive. Further, the outcome in assay [14], in [15], in [16], in assay [18], in assay [20] and in [17] was inactive. Further, the AC50 in [19] was 17.6 µM (active).

With `CCCCCCCCCCCO`, the outcome in assay [1], in assay [2], in assay [3], in assay [4], in [5] and in assay [7] was inactive. Besides, the outcome in [8], in assay [9], in assay [10], in assay [11], in assay [13] and in [14] was inactive. Moreover, in assay [16], the outcome was inactive. Besides, the AC50 in assay [6] is 33.5 µM (active); in assay [12], 36.8 µM (active); in assay [15] it was 31.6 µM (active); in assay [18] it was 32.4 µM (active); in [17], 30 µM (active).
